Measurements from PubChem BioAssay.

Target: Dickkopf-related protein 1 (Homo sapiens) (UniProt O94907)
Test: small molecules binding DKK1 protein – biochemical, small-molecule microarray, 635 nm fluorescence scan, primary screen (AID 1106);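 also: score merges emission near 667 nm with signal to noise over three replicate slides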
Details: higher = more signal

Sequence of Dickkopf-related protein 1 (Homo sapiens) (O94907 whole entry, looked up): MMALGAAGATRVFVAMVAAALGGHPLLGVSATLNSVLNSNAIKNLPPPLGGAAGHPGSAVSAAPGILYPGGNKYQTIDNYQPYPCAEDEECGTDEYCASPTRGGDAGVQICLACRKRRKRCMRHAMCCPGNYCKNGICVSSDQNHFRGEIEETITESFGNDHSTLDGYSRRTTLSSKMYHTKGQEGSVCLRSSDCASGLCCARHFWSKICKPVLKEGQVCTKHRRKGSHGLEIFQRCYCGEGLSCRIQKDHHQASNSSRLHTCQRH

SMILES	composite z-score
CO[C@H]1COC(=O)[C@@H](C)COC(=O)[C@H](Cc2ccccc2)NC(=O)CC=C[C@H]1C	1.5
C=CCC(OC(C)=O)[C@@H]1[C@@H](N(Cc2cccc3ccccc23)C(=O)c2ccc(C)cc2)c2cc(OCCCO)ccc2N1C(=O)c1ccc(-c2ccccc2)cc1 (some centres not stated)	-0.133
CC(C)[C@H]1NC(=O)[C@@]23C(=O)N[C@@H](Cc4ccccc4)C2[C@H](C)[C@@]2(C)O[C@H]2C3/C=C/C/C=C\CNC(=O)[C@H](C)NC1=O (some centres not stated)	-0.443
CO[C@H]1COC(=O)[C@@H](Cc2ccccc2)NC(=O)[C@@H](C)COC(=O)CC=C[C@@H]1C	0.913
CN1CCC(CCCO)=CC1C1CC1 (configuration not stated)	0.293
CC(C)[Si]1(C(C)C)OCc2cc(C3CC3)nc(-c3ccccc3)c21	-0.342
O=C1c2ccccc2[C@](Cc2ccccc2I)(C(=O)O)[C@H](c2ccc(CO)cc2)N1C1CCCCC1	0.16
C[C@@H]1NC(=O)CC=C[C@@H](C)[C@@H]2C=C[C@H](O)[C@@H](COC(=O)[C@H](C)NC(=O)CC=C[C@@H](C)[C@@H]3C=C[C@H](O)[C@@H](COC1=O)O3)O2	0.849
C=CCc1cccc([C@@H]2[C@@H](C)CC[C@H]3C(=O)N4[C@H](c5cccc(CC=C)c5)[C@@H](C)CC[C@H]4C(=O)N23)c1	0.666
C=CC[C@@]12N=C(c3ccc(OCCCO)cc3)O[C@@H]1c1ccccc1CN(Cc1ccccc1)C2=O	0.191
COc1ccc([C@H]2C[C@H]3C(Br)=C[C@]2(OC)C(=O)[C@]32CO2)cc1	0.239
C=CCOC(=O)[C@@H]1[C@H]2C(=O)O[C@H](c3ccccc3)[C@H](c3ccccc3)N2[C@H](c2ccc(OCCOC(=O)[C@H]3C[C@H]4C(=O)N5CCC[C@H]5C(=O)N4[C@H]3c3ccc(O)cc3)cc2)[C@@]12C(=O)Nc1ccccc12	0.921
